The full data set covers some 7,900 targets. This sample favours those with a hit. About 0.6% of all pairs of compound and target were hits.
Columns and labels:
Test in all cases: log2 fold change, soluble protein after heating vs DMSO (PISA); higher = thermal stabilisation; K562 cells, 10 uM, 30 min; active = over 0.2 and 3.5 SD of the protein, either way, in both replicates (recomputed)
[1] = compound: C1=CC=C(C=C1)[C@H](COC2=CC3=C(C=C2)NC(=O)N3)NC(=O)C4=CC=CN(C4=O)CC5=CC(=C(C=C5)F)F
How it was run: (§1)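 Quantification of soluble protein used TMTpro 16plex LC-MS/MS, with channel sums equalised. Samples were the supernatant after 21,000xg for 90 min of pooled aliquots from K562 cells (2×10^6 cells/mL) treated with 10 μM compound for 30 min, heated for 3 min over 48°C-58°C, and extracted in PBS with 0.5% NP-40 at 4°C. Values, from duplicates, describe thermal stability against control samples on a log2 fold-change scale.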

[2] = compound: CC1=C(SC2=C1C(=N[C@H](C3=NN=C(N32)C)CC(=O)N)C4=CC=C(C=C4)Cl)C
How it was run: as §1

[3] = compound: CC1=C2C(=CC=C1)N=C(N(C2=O)C3=CC=CC=C3C)CN4C=NC5=C(N=CN=C54)N
How it was run: as §1

[4] = compound: Cc1sc2c(c1C)C(c1ccc(Cl)cc1)=N[C@@H](CC(=O)OC(C)(C)C)c1nnc(C)n1-2
How it was run: as §1

[5] = compound: c1ccc([C@@H]2C[C@H]2NC2CCNCC2)cc1
How it was run: as §1

Measured: log2 fold change

SLC35A1 (UniProt P78382)
Chain of UniProt P78382 (P78382 whole entry, looked up): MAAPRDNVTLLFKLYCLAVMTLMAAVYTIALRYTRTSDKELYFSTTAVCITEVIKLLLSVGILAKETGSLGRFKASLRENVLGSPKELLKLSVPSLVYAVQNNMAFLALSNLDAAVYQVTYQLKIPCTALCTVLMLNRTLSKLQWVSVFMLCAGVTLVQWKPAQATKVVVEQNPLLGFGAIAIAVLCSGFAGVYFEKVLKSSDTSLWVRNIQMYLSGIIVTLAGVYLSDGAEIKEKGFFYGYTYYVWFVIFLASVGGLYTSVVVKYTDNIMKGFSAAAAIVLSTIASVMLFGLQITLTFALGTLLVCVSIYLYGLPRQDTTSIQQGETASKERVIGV
inactive: [1] -0.046 | [2] -0.108 | [3] 0.05 | [4] -0.07 | [5] 0.013

SP1 (UniProt P08047)
Chain of UniProt P08047 (P08047 whole entry, looked up): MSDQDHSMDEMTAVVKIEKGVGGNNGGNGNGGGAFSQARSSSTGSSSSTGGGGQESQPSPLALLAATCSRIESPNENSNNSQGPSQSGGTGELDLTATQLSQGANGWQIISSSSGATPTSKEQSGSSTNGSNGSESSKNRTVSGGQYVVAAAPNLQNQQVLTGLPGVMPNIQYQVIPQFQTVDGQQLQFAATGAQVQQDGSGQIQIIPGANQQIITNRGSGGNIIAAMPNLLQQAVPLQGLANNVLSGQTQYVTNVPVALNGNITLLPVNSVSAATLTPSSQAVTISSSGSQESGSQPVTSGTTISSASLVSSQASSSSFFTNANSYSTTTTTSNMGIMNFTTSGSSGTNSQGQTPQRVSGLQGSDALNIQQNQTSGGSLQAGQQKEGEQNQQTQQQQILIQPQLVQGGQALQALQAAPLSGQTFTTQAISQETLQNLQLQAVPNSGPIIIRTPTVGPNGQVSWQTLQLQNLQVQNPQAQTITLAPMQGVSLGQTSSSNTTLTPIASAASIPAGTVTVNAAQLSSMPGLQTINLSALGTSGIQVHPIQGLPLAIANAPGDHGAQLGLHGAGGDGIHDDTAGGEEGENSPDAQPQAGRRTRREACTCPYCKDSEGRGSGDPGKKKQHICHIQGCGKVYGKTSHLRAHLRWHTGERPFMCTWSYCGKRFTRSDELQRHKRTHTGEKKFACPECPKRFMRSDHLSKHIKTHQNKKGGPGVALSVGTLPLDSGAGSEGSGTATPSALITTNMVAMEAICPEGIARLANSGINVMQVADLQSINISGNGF
inactive: [1] 0.002 | [2] -0.029 | [3] 0.016 | [4] 0.051 | [5] 0.02

TIMM13 (UniProt Q9Y5L4)
Chain of UniProt Q9Y5L4 (Q9Y5L4 whole entry, looked up): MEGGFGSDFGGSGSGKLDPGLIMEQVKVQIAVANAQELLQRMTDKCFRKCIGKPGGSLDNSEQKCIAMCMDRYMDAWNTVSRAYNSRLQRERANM
inactive: [1] -0.049 | [2] 0.049 | [3] 0.012 | [4] -0.035 | [5] 0.013

SOX5 (UniProt P35711)
Chain of UniProt P35711 (P35711 whole entry, looked up): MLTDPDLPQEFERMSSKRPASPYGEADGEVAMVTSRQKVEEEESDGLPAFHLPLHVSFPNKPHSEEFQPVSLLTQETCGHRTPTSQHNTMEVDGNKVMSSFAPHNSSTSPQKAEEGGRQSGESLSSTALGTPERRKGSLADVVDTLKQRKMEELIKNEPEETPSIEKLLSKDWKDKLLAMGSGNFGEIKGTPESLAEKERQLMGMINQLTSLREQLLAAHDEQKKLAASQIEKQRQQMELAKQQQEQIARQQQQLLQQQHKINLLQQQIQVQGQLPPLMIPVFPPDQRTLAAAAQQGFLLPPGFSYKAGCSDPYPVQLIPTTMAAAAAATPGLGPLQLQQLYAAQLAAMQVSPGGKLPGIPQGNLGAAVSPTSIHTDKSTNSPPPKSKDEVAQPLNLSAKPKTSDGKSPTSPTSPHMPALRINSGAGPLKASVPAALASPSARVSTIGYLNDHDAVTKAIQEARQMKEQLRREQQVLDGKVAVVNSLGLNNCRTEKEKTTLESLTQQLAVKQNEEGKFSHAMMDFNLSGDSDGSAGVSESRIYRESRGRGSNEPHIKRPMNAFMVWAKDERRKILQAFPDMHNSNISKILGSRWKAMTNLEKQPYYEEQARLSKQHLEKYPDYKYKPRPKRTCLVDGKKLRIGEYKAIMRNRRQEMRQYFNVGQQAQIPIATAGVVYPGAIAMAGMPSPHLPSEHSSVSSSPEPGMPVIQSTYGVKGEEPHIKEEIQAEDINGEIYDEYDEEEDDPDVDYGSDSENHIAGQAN
inactive: [1] -0.033 | [2] 0.005 | [3] -0.058 | [4] -0.018 | [5] -0.022

SLC46A1 (UniProt Q96NT5)
Chain of UniProt Q96NT5 (Q96NT5 whole entry, looked up): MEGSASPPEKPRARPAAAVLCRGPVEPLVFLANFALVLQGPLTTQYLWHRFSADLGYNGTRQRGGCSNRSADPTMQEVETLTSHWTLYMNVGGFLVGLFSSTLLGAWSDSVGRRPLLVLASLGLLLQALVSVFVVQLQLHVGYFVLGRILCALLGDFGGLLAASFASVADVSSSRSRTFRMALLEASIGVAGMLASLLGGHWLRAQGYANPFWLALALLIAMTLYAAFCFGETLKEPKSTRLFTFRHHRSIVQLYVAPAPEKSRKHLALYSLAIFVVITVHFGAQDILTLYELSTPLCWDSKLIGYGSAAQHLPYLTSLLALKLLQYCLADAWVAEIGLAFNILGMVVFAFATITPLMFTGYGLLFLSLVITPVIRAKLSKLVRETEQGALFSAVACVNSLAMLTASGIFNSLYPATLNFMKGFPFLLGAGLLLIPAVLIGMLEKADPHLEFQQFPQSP
inactive: [2] -0.09 | [3] 0.075 | [4] 0.024 | [5] 0.256

TM7SF3 (UniProt Q9NS93)
Chain of UniProt Q9NS93 (Q9NS93 whole entry, looked up): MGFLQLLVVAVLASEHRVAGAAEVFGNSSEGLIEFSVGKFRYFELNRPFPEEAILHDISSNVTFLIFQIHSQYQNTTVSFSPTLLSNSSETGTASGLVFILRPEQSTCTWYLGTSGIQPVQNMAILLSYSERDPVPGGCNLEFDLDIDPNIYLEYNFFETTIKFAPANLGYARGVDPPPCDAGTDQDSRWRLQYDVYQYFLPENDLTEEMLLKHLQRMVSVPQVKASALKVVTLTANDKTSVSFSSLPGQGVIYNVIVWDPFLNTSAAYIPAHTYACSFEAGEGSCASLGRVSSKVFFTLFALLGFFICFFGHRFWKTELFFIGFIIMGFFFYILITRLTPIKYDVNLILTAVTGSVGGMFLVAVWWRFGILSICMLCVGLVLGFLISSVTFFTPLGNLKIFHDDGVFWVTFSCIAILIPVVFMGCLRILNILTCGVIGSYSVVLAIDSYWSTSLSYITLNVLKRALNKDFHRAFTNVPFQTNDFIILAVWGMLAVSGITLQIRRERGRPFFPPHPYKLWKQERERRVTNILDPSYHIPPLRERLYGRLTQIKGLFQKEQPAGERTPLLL
inactive: [1] -0.058 | [2] 0.104 | [4] -0.037 | [5] 0.196

THAP9 (UniProt Q9H5L6)
Chain of UniProt Q9H5L6 (Q9H5L6 whole entry, looked up): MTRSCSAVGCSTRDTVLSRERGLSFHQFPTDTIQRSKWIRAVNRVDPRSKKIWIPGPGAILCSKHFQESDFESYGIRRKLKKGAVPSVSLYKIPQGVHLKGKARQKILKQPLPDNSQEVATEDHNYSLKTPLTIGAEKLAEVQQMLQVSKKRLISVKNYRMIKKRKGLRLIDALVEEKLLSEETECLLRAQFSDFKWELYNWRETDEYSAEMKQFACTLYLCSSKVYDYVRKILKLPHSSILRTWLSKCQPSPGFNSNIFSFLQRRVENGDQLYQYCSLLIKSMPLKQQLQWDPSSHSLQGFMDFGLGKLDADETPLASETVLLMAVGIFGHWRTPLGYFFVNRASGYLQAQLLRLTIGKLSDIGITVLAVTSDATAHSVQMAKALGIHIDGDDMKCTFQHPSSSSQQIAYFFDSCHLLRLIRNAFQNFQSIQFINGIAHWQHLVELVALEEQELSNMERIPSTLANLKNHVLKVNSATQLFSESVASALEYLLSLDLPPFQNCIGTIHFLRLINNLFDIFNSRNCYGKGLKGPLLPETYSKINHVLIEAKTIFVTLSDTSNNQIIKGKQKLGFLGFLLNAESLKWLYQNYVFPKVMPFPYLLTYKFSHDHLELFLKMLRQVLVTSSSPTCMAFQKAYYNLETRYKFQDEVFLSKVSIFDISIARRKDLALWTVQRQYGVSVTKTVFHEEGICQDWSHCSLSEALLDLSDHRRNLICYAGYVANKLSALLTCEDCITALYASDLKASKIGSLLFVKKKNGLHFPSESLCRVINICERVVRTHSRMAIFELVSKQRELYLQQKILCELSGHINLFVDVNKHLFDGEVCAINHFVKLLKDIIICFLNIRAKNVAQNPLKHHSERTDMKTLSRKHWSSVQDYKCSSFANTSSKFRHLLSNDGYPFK
inactive: [1] 0.093 | [2] 0.167 | [5] -0.046

TAOK2 (UniProt Q9UL54)
inactive: [4] 0.026

SLC8B1 (UniProt Q6J4K2)
Chain of UniProt Q6J4K2 (Q6J4K2 whole entry, looked up): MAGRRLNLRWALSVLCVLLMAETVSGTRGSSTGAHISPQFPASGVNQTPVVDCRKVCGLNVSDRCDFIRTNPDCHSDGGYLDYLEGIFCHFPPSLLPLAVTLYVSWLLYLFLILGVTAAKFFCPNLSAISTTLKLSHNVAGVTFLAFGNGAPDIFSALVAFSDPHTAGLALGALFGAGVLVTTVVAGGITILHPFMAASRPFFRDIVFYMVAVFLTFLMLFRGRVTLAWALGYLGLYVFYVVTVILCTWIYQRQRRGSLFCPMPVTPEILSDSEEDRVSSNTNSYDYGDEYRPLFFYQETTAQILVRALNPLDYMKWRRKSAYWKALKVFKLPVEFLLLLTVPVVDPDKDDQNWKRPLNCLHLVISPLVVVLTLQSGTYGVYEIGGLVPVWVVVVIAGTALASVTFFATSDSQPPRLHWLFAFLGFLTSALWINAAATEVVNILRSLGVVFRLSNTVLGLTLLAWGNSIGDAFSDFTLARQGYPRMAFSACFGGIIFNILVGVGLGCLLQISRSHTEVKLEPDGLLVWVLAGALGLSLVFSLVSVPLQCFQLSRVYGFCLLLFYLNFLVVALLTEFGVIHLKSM
inactive: [1] 0.094 | [2] 0.178 | [3] 0.019 | [5] -0.049

TDP1 (UniProt Q9NUW8)
inactive: [2] 0.068 | [5] 0.054

SNX1 (UniProt Q13596)
Chain of UniProt Q13596 (Q13596 whole entry, looked up): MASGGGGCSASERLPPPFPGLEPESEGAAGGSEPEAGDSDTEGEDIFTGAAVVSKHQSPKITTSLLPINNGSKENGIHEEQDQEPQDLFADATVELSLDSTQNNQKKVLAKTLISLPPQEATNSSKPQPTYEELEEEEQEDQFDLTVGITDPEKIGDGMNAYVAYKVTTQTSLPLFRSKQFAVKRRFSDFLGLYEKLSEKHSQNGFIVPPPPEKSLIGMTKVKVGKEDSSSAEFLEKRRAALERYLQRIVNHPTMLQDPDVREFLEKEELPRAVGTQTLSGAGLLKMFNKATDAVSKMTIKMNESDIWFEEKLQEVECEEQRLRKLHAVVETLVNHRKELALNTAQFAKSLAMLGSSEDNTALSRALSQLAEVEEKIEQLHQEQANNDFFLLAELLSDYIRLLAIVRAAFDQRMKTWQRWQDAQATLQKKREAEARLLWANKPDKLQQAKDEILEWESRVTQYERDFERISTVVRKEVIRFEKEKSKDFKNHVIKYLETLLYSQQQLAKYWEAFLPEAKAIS
inactive: [1] -0.019 | [2] 0.029 | [3] 0.038 | [4] -0.003 | [5] -0.07

TCOF1 isoform 3 (UniProt Q13428)
inactive: [4] -0.093

SSB (UniProt E7ERC4)
inactive: [3] 0.188
